CYP2C9 activ: CYP2C9 (human) activation; P11712; actives 1.4% (n = 96,000); activation factor at 5 µM; recombinant CYP2C9, luciferin-H conversion, luminescence; active compounds read high; factor 1 = untreated enzyme, 0 = blocked;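 active = activation factor of 2 or more for CYP2C9 at a 5 µM dose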
CYP2C9 inhib: inhibitors of human CYP2C9. P11712. CYP2C9 Supersomes, luciferin-H conversion, luminescence. inhibition, % at 5 µM. actives 20% (n = 96,000). AID 777;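 active = blocking of liver enzyme CYP2C9 beyond about 50% at 5 µM, limit read from the data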
CYP2C19 inhib: blocks human cytochrome P450 2C19; P33261; inhibition, % at 5 µM; actives 21% (n = 96,000); AID 778; CYP2C19 Supersomes, luciferin-H EGE luminescence, 30 min;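 active = CYP2C19 inhibition above a set limit at 5 µM in the primary screen, cut at about 50% in these data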
CYP2C19 act: increases human CYP2C19 enzyme activity. P33261. recombinant CYP2C19, luciferin-H EGE luminescence; active compounds read high; 0 = fully inhibited enzyme, 1 = untreated enzyme. activation factor at 5 µM. 96,000 tested, under 10 active. AID 1025;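 active = activation factor of at least 2 at 5 µM in the primary screen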
Cav3 T inh: inhibitors of human Cav3.2 T-type calcium channel; actives 4% (n = 100,000); B-score at 10 µM; O95180; Cav3.2-expressing cells, Fluo-4 calcium fluorescence FDSS; active compounds read low;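 active = single-dose well whose peak fluorescence ratio is a statistical outlier from its plate by either plate-standardised score or position-corrected B-score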
A number is an active result; n = inactive; x = no result given. In the library only some 27% were active in any assay of this set; here they are far more common.

SMILES | CYP2C9 activ | CYP2C9 inhib | CYP2C19 inhib | CYP2C19 act | Cav3 T inh
CCCC(=O)Nc1cccn(Cc2ccccc2Br)c1=O | n | n | 92.4 | n | n
COc1ccccc1N(CC(=O)Nc1cccnc1)S(=O)(=O)c1ccccc1 | n | 100 | 90 | n | n
Cc1ccc(CN2CCS(=O)(=O)CC2)cc1 | n | n | 66 | n | n
COC(=O)C1=CN(C(C)C)C=C(C(=O)OC)C1c1cc2c(cc1Br)OCO2 | n | n | 60 | n | n
CC(C)Cn1c(SCC(=O)NCc2ccc(Cl)cc2)nnc1-c1cccc(S(=O)(=O)N2CCOCC2)c1 | n | 61 | n | n | n
O=C(Nc1ccc2c(c1)CCC2)c1cc(S(=O)(=O)N2CCN(c3ccccc3)CC2)ccc1Cl | n | 56 | n | n | n
OC(CN1CCOCC1)CN(c1ccccc1)c1ccccc1 (configuration not stated) | n | 65 | 70 | n | n
Cc1cc(C(=O)Nc2ccccc2)c(C)o1 | n | n | 61 | n | x
O=C(CSc1nnc2scc(-c3ccccc3)n12)c1ccc2c(c1)OCCO2 | n | n | n | n | n
COc1ccc(OC)c(C2=NOC(C(=O)Nc3cccnc3)C2)c1 (configuration not stated) | 2 | n | 76 | n | n
COc1ccc(C[C@H]2c3cc(O)c(OC)cc3CC[N+]2(C)[O-])cc1O (some centres not stated) | x | x | x | x | n
Cc1ccc(/C=C/C(=O)O)cc1S(=O)(=O)N(CCO)CCO | x | x | x | x | n
Cc1cccc(C)c1N(CC(=O)Nc1cc(Cl)ccc1Oc1ccccc1)S(C)(=O)=O | n | 66 | n | n | -5.6
O=C(NC1CCCCC1)C(c1cccnc1)N(C(=O)c1csnn1)C1CCCC1 (configuration not stated) | x | x | x | x | n
O=C1c2ccccc2S(=O)(=O)N1CC(O)COc1ccc(Cl)cc1 (configuration not stated) | n | 66.8 | 100.4 | n | n
Cc1c(/C=C(\C#N)c2nn(-c3ccccc3)c(N)c2C#N)c2ccccc2n1Cc1ccc(F)cc1 | n | n | n | n | x
COc1ccccc1CNC(=O)c1ccccc1N | n | n | 53 | n | n
C=CCn1c(SCc2ccc3c(c2)OCO3)nc2scc(-c3ccco3)c2c1=O | n | n | n | n | n
Cc1onc(-c2ccccc2)c1C(=O)N1CCN(C)CC1 | n | n | n | n | n
COc1ccc(CN2C(=O)CN=C2Nc2cc(C)ccc2C)cc1 | n | 57 | n | n | n
O=C(NC(=S)NCc1ccccc1)c1ccccc1F | n | n | n | n | n
C=CCN1C(=O)C(CC(=O)Nc2ccc(OC)cc2)N(Cc2ccco2)C1=S (configuration not stated) | n | n | 96 | n | n
COCCOC(=O)c1c(C)n(C)c2ccc(OC(=O)C3CC3)cc12 | n | n | n | n | n
CC(=O)c1c(N2CCCC2)[nH]c(-c2ccccc2)nc1=S | n | n | 51 | n | n
CCOC(=O)c1ccc(NC(=O)Nc2ccc(OC)c(OC)c2)cc1 | n | n | n | n | n
SMILES | CYP2C9 activ | CYP2C9 inhib | CYP2C19 inhib | CYP2C19 act | Cav3 T inh
CCc1nc2c(n1O)CCc1nonc1-2 | n | n | n | n | n
O=C(NC1(C(F)(F)F)NC(=O)N(CC2CCCCC2)C1=O)c1ccco1 (configuration not stated) | n | n | n | n | n
CN(C)CCOc1nc(-c2ccccc2)nc2c1oc1ccccc12 | n | n | n | n | n
OC1CCN(c2ncnc3c2nnn3Cc2c(F)cccc2Cl)CC1 | n | n | n | n | n
O=C(Nc1ccccc1)Nc1cccc(Cl)c1 | n | n | n | n | n
CCn1c(=O)c(C(=O)NCc2ccc(OC)cc2)c(O)c2ccccc21 | n | 68 | n | n | n
CCC(CC)C(=O)c1c[nH]c(C(=O)NCCCn2ccnc2)c1 | n | 92 | 67 | n | n
Nc1c2c(nc3ccc(Br)cc13)N(c1ccccc1)CC2 | n | 87 | 89 | n | n
CCOc1ccccc1NC(=O)C1CCCN(S(=O)(=O)c2ccc(OC)c(C)c2)C1 (configuration not stated) | n | n | 92.8 | n | -4.62
O=C(NCc1cc(C(F)(F)F)cc(C(F)(F)F)c1)C1CC(c2c(Cl)cccc2Cl)=NO1 (configuration not stated) | n | 77 | 62 | n | n
Cc1ccc(N(CC(=O)N2CC(=O)Nc3ccccc32)S(=O)(=O)c2ccc3c(c2)OCCO3)cc1 | x | x | x | x | n
CC(=O)Nc1cccc(NC(=O)CSc2nnc(Cc3cccn3C)n2CCc2ccccc2)c1 | n | n | n | n | n
CCN=C(NCC)SC1CC(=O)N(c2cccc(OC)c2)C1=O (configuration not stated) | 2.1 | n | 79 | n | n
Cc1ccc(S(=O)(=O)Nc2cccc(/C=C/C(=O)O)c2)cc1 | n | n | n | n | n
COc1ccc(OCCCC(=O)Nc2cccnc2)cc1 | n | n | n | n | x
CC(C)CCNC(=O)NC(=O)COC(=O)c1cc(S(=O)(=O)N2CCOCC2)ccc1N1CCCCC1 | n | n | n | n | n

Source: PubChem
